# In PubChem BioAssay (EPA / NIEHS):
# Inconclusive results are not listed. Calls of active or inactive are those of the source. Rule for the calls: active = hit-call score of the fitted dose curve at least 0.9, where 1 is the maximum; inconclusive = response in the unintended direction; inactive = score below 0.9.
# Target: human Vitamin D Receptor (VDR), VDR (gene 7421) (UniProt P11473)
# Experiment: ATG_VDR_TRANS: Attagene TRANS-FACTORIAL HepG2 Assay for human Vitamin D Receptor (VDR) (AID 2283022)
# In short: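 RT-PCR/capillary electrophoresis read-out of reporter mRNA induction in transiently transfected HepG2; 24 h dosing; chimeric NR-Gal4 (TRANS format); gain-of-signal fit against DMSO baseline.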
# Chain of human Vitamin D Receptor (VDR), VDR (gene 7421) (P11473 whole entry, looked up): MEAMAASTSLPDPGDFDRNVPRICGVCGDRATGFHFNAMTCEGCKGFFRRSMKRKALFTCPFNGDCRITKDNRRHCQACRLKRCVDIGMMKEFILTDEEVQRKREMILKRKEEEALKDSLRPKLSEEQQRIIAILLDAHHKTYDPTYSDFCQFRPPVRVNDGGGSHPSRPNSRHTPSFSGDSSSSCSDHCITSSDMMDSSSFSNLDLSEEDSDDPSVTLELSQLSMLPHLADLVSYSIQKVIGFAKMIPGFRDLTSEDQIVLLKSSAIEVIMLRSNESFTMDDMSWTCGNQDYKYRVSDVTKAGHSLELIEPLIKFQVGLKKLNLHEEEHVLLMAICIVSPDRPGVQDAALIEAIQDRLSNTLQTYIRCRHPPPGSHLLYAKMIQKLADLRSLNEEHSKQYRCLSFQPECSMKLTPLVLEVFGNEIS
row,Structure (SMILES),outcome
1,O=NN1CCOCC1,inactive
2,CN(N=O)c1ccc([N+](=O)[O-])cc1,inactive
3,CN(C)c1ccc(N=O)cc1,inactive
4,C[CH2][Hg][S]c1ccccc1C(=O)O,inactive
5,CCCCN(CCCC)C(=S)S,inactive
6,CCCSP(=S)(OCC)Oc1ccc(Cl)cc1Cl (stereo not drawn),inactive
7,CCCCCCCCCCCCCl,inactive
8,COCCl,inactive
9,CCOP(=S)(OCC)Oc1ccc(Cl)cc1Cl,inactive
10,C=CC(F)(C(F)(F)F)C(F)(F)C(F)(F)F (stereo not drawn),inactive
11,CN(C)[C@@H]1C(=O)C(C(N)=O)=C(O)[C@@]2(O)C(=O)C3=C(O)c4c(O)ccc(Cl)c4[C@@](C)(O)[C@H]3C[C@@H]12,inactive
12,COC(F)(C(F)(F)C(F)(F)F)C(F)(C(F)(F)F)C(F)(F)F (stereo not drawn),inactive
13,O=C(CBr)c1ccc(O)cc1,inactive
14,CN(C1CCCCC1)C1CCCCC1,inactive
15,ClCCCCl,inactive
16,CCCSP(=S)(OCC)Oc1ccc(SC)cc1 (stereo not drawn),inactive
17,BrCc1ccc(Br)cc1,inactive

row,Structure (SMILES),outcome
1,CC(=Cc1ccccc1)[N+](=O)[O-],inactive
2,N#Cc1ccccc1N,inactive
3,Cc1cc(Cl)ccc1OCCCC(=O)O,inactive
4,Cc1cc(-c2cc(C)c(N)c(C)c2)cc(C)c1N,inactive
5,OC[P+](CO)(CO)CO,inactive
6,CC(c1ccccc1)(c1ccc(O)cc1)c1ccc(O)cc1,inactive
7,ClCc1ccccc1CCl,inactive
8,CC(C)(C1CCC(O)CC1)C1CCC(O)CC1 (stereo not drawn),inactive
9,c1csc(-c2ccc(-c3cccs3)s2)c1,inactive
10,CC1(C)COP(Oc2ccccc2)OC1,inactive
11,C[C@@H]1O[C@@H](O[C@H]2C[C@@H](O)[C@]3(CO)[C@H]4[C@H](O)C[C@]5(C)[C@@H](C6=CC(=O)OC6)CC[C@]5(O)[C@@H]4CC[C@]3(O)C2)[C@H](O)[C@H](O)[C@H]1O,inactive
12,O=C=Nc1ccc(Cl)cc1,inactive
13,O=C(NC(=O)c1c(F)cccc1F)Nc1ccc(Cl)cc1,inactive
14,CCOP(=S)(OCC)O/N=C(\C#N)c1ccccc1,inactive
15,CC[N+](CC)(CC)CC,inactive
16,BrCC(Br)c1ccccc1 (stereo not drawn),inactive
